# Data published in PubChem BioAssay.
# Experiment: small-molecule microarray binders of probe aShh, primary screen, biochemical, biotinylated probe, 635/667 nm fluorescence (AID 1114);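 note: probe is biotin-labelled aShh protein from a stem cell growth factor screen; measures binding of labelled protein to compounds printed on the slide; score merges feature fluorescence at 667 nm with signal-to-noise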
# Conditions: higher = more signal
row,Compound,composite z-score
1,COC(=O)c1c(CC[C@@H](CO)NC(=O)N[C@@H](Cc2ccccc2)Cn2cc(C3(O)CCCCC3)nn2)oc(C(C)=O)c1C(=O)OC,-0.142
2,Cc1ccc(S[C@]2(C(=O)NCc3ccccc3)CC(=O)N(Cc3ccccc3Cl)[C@@H]2c2ccc(CO)cc2I)cc1,-0.426
3,COCCOC(=O)N1C(=O)[C@@]2(c3cc(C#Cc4ccc(OC)cc4)ccc31)[C@H](C(=O)N1CCN(c3ncccn3)CC1)[C@H]1C(=O)O[C@H](c3ccccc3)[C@H](c3ccccc3)N1[C@@H]2c1ccc(O)cc1,-0.138
4,CC(C)(C)OC(=O)CC[C@@]1(C(=O)NCCN2CCOCC2)N=C(c2ccc(OCCCO)cc2)O[C@@H]1c1ccccc1,-0.138
5,COCCOC(=O)N1C(=O)[C@@]2(c3cc(C#CC4(O)CCCCCC4)ccc31)[C@H](C(=O)N1CCCCCCC1)[C@H]1C(=O)O[C@H](c3ccccc3)[C@H](c3ccccc3)N1[C@@H]2c1ccccc1OCCO,0.906
6,CC(C)c1ccc(NN2C(C(O)c3c(F)cccc3Cl)C=CC3C(=O)N(c4ccccc4)C(=O)C32)cc1 (configuration not stated),1.38
7,O=C1OCC=C[C@H]2OC34C=CCN(c5ccc6ccccc6c5)C(=O)[C@H]3N(CCCO)C(=O)[C@@H]4[C@@H]12 (some centres not stated),-0.15
8,CCCCC(CC)C(O)C1C=CC2C(=O)N(c3ccccc3)C(=O)C2N1Nc1ccccc1 (configuration not stated),0.108
9,O=C1C=CC(=O)[C@@H]2CC(COc3ccccc3)=C3[C@@H](CCc4ccccc4)OB(O)C[C@@H]3[C@H]12,0.0121
10,NC(=O)NCC#Cc1ccc2c(c1)[C@]1(C(=O)N2)[C@H](C(=O)NC[C@H](O)c2ccccc2)[C@H]2C(=O)O[C@H](c3ccccc3)[C@H](c3ccccc3)N2[C@@H]1c1ccc(O)cc1,0.456
11,COC(=O)[C@@]1(Cc2ccccc2)[C@H]2c3cc(C(=O)N(C)C)n(Cc4c(-c5ccccc5)noc4C)c3C[C@H]2CN1C(=O)c1ccccc1,0.545
12,[N-]=[N+]=Nc1ccccc1[C@H]1OC(c2ccc(OCCCO)cc2)=N[C@@]1(CCS(=O)(=O)c1ccccc1)C(=O)O,0.0278
13,COCCCNC(=O)[C@@]1(C)c2ccccc2C(=O)N(Cc2cc(C(F)(F)F)cc(C(F)(F)F)c2)[C@H]1c1ccc(CO)cc1,-0.0626
14,CC(C)(C)N1CC=CC23O[C@@H]4C=CCOC(=O)[C@@H]4[C@H]2C(=O)N(CCCCCO)[C@@H]3C1=O (some centres not stated),-0.221
15,CC(C)N1C(=O)c2ccccc2[C@@H](C(=O)NCCCN(C)C)[C@@H]1c1ccc(CO)cc1,-0.367
16,COc1ccc(C(=O)Nc2cccc(CN3C(=O)[C@]4(O[C@H](CC(=O)N5CCC[C@H]5CO)[C@@H]([Si](C)(C)c5ccc(OC)cc5)[C@@H]4C)c4ccccc43)c2)cc1,-0.0959
17,O=C(CS)NCCCCCCNC(=O)[C@@H]1C[C@@H]2C(=O)N3CCC[C@H]3C(=O)N2[C@@H]1c1ccc(O)cc1,-0.0146
18,C=C[C@@H](COC(C)=O)N(Cc1ccccc1[N+](=O)[O-])S(=O)(=O)c1ccc(Br)cc1,-0.0192
19,COc1cc2c(cc1O)C(C)N(Cc1cccc(OC(F)(F)F)c1)CC2 (configuration not stated),0.0326
20,CC(C)N1C(=O)C[C@@](C(=O)NCc2ccccc2)(c2ccc([N+](=O)[O-])cc2)[C@H]1c1ccc(CO)cc1,-0.13
21,CCCN1C(=O)[C@]2(COC(c3ccc(OCCCO)cc3)=N2)Cc2ccccc21,0.118
22,COC(=O)C(CC#Cc1ccc2c(c1)[C@]1(C(=O)N2)[C@H](c2ccc(OCCO)cc2)N2[C@H](c3ccccc3)[C@H](c3ccccc3)OC(=O)[C@H]2[C@@H]1C(=O)NC[C@H](O)c1ccccc1)C(=O)OC,0.356
23,O=C1C2C=CC(C(O)c3ccc(B(O)O)cc3)N(Nc3ccccc3)C2C(=O)N1c1ccccc1 (configuration not stated),0.151
24,O=C1O[C@H](c2ccccc2)[C@H](c2ccccc2)N2[C@H]1[C@@H](C(=O)NC[C@H](O)c1ccccc1)[C@]1(C(=O)Nc3ccc(C#CCCO)cc31)[C@H]2c1ccc(O)cc1,0.0469
25,O=C1O[C@@H](c2ccccc2)[C@@H](c2ccccc2)N2[C@@H](c3ccc(O)cc3)[C@]3(C(=O)Nc4ccc(C#CC5=CCCCC5)cc43)[C@@H](C(=O)O)[C@H]12,0.123
26,CCOC(=O)C1=CCC(c2ccc(C#N)cc2)N(S(=O)(=O)c2ccc(C)cc2)C1 (configuration not stated),0.109
27,CCN(CC)c1ccc(N2CC=CC34O[C@@H]5C=CCCOC(=O)C5[C@H]3C(=O)N(CCCCCO)[C@@H]4C2=O)cc1 (some centres not stated),0.0756
